Each structure is given as a SMILES string. Results filed as inconclusive are left out. Where a call stands in place of a potency, no number is given. The source made the active and inactive calls. Calls follow the shape of the dose curve; as a rule, active = well fitted inhibition curve with a large enough effect; inconclusive = small, poorly fitted or top-dose-only effect; inactive = flat fitted curve, though single readings scatter.

The record followed here is PubChem BioAssay AID720549 (National Center for Advancing Translational Sciences (NCATS), 2013).

The target of the test is RecQ-like DNA helicase BLM (Homo sapiens) (UniProt P54132). The experiment in a line: qHTS for Inhibitors of Bloom's syndrome helicase (BLM): Helicase ATPase Orthogonal Confirmatory Assay for SAR. The method, boiled down: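 Purified BLM (2 nM) in Tris-HCl pH 8.0 with MgCl2, DTT, Tween-20, preincubated 15 min with compound. Reaction with 200 nM ssDNA and 100 uM ATP ran 15 min; ADP-Glo luminescence, four-parameter Hill fit.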
RecQ-like DNA helicase BLM (Homo sapiens), sequence (P54132 whole entry, looked up): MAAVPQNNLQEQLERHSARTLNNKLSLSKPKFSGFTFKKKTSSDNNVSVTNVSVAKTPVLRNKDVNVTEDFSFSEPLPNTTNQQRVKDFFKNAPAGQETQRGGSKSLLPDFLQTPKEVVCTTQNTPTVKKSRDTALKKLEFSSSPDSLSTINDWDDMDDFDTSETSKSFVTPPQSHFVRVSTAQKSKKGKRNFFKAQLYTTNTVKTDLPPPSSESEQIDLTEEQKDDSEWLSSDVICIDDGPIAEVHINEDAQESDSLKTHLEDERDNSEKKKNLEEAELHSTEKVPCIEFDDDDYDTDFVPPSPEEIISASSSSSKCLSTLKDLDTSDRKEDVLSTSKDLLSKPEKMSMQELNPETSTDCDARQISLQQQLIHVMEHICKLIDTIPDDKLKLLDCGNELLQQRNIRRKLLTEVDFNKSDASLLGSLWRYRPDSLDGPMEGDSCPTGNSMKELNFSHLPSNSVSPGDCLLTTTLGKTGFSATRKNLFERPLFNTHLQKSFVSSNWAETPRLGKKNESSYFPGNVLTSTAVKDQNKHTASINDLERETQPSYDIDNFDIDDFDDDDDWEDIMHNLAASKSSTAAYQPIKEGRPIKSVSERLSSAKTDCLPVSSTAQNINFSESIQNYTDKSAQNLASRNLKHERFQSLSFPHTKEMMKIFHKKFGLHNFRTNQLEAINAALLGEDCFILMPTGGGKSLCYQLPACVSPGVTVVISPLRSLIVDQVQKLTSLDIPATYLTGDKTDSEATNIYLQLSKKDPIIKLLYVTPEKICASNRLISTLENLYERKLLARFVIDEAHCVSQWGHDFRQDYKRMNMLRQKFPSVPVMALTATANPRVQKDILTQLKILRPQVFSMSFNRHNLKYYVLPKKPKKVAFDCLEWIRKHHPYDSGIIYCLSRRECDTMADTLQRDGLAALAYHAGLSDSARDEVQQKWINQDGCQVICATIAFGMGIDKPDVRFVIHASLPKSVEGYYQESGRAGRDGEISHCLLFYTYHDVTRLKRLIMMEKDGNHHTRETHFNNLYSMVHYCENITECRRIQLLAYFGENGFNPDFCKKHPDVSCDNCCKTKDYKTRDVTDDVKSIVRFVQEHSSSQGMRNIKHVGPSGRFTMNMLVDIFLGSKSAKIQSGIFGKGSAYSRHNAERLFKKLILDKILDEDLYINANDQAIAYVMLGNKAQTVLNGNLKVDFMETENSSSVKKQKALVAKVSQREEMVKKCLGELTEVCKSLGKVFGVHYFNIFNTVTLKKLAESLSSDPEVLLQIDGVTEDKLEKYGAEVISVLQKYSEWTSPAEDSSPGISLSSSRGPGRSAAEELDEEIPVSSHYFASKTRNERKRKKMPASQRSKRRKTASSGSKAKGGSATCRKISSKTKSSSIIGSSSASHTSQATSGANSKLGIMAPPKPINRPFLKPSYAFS
Background: qHTS replaces the single test concentration by a dilution series.

With `O=C(Nc1nnc(-c2ccncc2)s1)Nc1ccc(Cl)cc1F`, the Potency entry is “inactive”.

Regarding `S=C(Nc1ccc(Cl)c(Cl)c1)Nc1nnc(-c2ccncc2)o1`, the Potency result is “inactive”. In the case of `O=C(Nc1nnc(-c2ccncc2)s1)Nc1ccc(Cl)c2ccccc12` it was “inactive”; in that of `COc1ccc(NC(=O)Nc2ccc(-c3nc4ccccc4[nH]3)cc2)cc1OC`, “inactive”. Turning to `O=C(Nc1ccc2ccccc2c1)Nc1nnc(-c2ccccc2Cl)s1`, the Potency entry is “inactive”. For `Cc1ccc(-c2nnc(NC(=O)Nc3ccc4ccccc4c3)s2)cc1`, the Potency entry is “inactive”.

Take `O=c1c(Nc2ccc(Br)c(Br)c2)c(Nc2nnc(-c3ccncc3)s2)c1=O`: the Potency was 20.4 µM (active).

Turning to `Cc1cc(NC(=O)Nc2cccc(-c3ccncc3)n2)ccc1Br`, the Potency result is “inactive”. In the case of `O=C(Nc1ccc(Cl)c(Cl)c1)N1CCN(c2ccncc2)CC1` it was “inactive”; in that of `O=C(Nc1ccc(-c2ccccc2)cc1)Nc1nnc(-c2ccncc2)s1`, “inactive”; in that of `CN1CCN(c2nnc(NC(=O)Nc3ccc(Cl)c(Cl)c3)s2)CC1`, “inactive”.

For `O=S(=O)(Cc1ccc(Cl)c(Cl)c1)Nc1nnc(-c2ccncc2)s1`, the Potency result is “inactive”.

As to `O=C(Nc1ccc(F)c(C(F)(F)F)c1)Nc1cccc(-c2ccncc2)n1`, the Potency result was “inactive”.

For `CC(C)(C)c1cccc(NC(=O)Nc2nnc(-c3ccncc3)s2)c1`, the Potency entry is “inactive”. Turning to `O=C(Nc1ccc(Cl)c(Cl)c1)Nc1nnc(-c2ccncc2)o1`, the Potency entry was “inactive”. Regarding `O=C(Nc1ccc2ccccc2c1)Nc1nnc(-c2ccccn2)s1`, the Potency entry was “inactive”. For the molecule `O=C(Nc1ccc(Cl)c(Cl)c1)Nc1nnc(NC2CCNCC2)s1`, the Potency result is “inactive”. For the molecule `O=C(Nc1ccc(-n2ccnc2)c(F)c1)Nc1nnc(-c2ccncc2)s1`, the Potency is 14.5 µM (active). In the case of `N#Cc1cc(NC(=O)Nc2nnc(-c3ccncc3)s2)ccc1F` it was 1.02 µM (active); in that of `O=C(NCc1ccc(Cl)c(Cl)c1)Nc1nnc(-c2ccncc2)s1`, “inactive”. The value for `Nc1ccc(NC(=O)Nc2nnc(-c3ccncc3)s2)cc1C(F)(F)F` was “inactive”; that for `Cc1cc(NC(=O)Nc2nnc(C3CCCCC3)s2)ccc1Br` was “inactive”. In the case of `O=C(Nc1ccc(Cl)c(Cl)c1)Nc1nnc(C2CCCCC2)s1` it was “inactive”; in that of `O=C(Nc1ccc(Cl)c(Cl)c1)Nc1cccc(-c2ccncc2)n1`, “inactive”.
